Measured values from PubChem BioAssay AID880 (National Center for Advancing Translational Sciences (NCATS), 2007).
About 1,000 (0.43%) of roughly 230,000 compounds were called active. For the sample, actives were picked, then their nearest neighbours and some compounds at random. Values without a mark were called inactive. Calls follow the shape of the dose curve; as a rule, active = well fitted inhibition curve with a large enough effect (not every such curve was filed as active); inactive = no such curve, though single readings can be large or run the other way.

Target: Guanine nucleotide-binding protein G(i) subunit alpha-1 (Homo sapiens) (UniProt P63096)
Sequence (P63096 whole entry, looked up): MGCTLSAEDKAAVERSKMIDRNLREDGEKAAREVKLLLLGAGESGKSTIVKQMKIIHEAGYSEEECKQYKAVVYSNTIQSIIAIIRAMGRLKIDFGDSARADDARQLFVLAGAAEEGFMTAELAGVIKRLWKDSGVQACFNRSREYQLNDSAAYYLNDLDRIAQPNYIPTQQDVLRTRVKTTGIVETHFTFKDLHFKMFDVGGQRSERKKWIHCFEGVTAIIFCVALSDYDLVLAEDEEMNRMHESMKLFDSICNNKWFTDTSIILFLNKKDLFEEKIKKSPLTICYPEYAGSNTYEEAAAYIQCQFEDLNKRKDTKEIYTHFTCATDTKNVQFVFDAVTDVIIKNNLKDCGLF
Assay: qHTS Assay for Inhibitors of RGS12 GoLoco Motif Activity (Red Fluorophore); also: nearly all actives have a fitted effect of over 30% in size
Conditions: Gai1:RGS12 GoLoco peptide FP, rhodamine, 10 min; series mostly up to 61.6 µM; activity, negative = inhibition: at the top concentration
Excerpt: Assay Submitter: Siderovski, David P, University of North Carolina at Chapel Hill
Screening Center PI: Austin, C.P.
Screening Center: NIH Chemical Genomics Center [NCGC]
G-protein-coupled receptors (GPCRs) are major targets for drug discovery. The regulator of G-protein signaling (RGS)-protein family has important roles in GPCR signal transduction. RGS proteins contain a conserved RGS-box, which is often accompanied by other signaling regulatory elements. RGS proteins accelerate the deactivation of G proteins to reduce GPCR signaling; however, some also have an effector function and transmit signals. Combining GPCR agonists with RGS inhibitors should potentiate responses, and could markedly increase the agonist's regional specificity. The diversity of RGS proteins with highly localized and dynamically regulated distributions in brain makes them attractive targets for pharmacotherapy of central nervous system disorders. […] A complex of Gai1 and fluorescently labeled G-alpha-binding peptide (the "GoLoco motif") derived from RGS12 is incubated with library members. Inhibitors of the binding are detected by a decrease in the fluorescence polarization (FP) of the fluorophore. Protein was supplied by Prof. David Siderovski, University of North Carolina at Chapel Hill.
Assay Buffer: 10 mM Tris-HCl, 150 mM NaCl, 0.1 mM GDP (prepared fresh), and 0.05% NP40 at pH 7.5.
15 nM Rhodamine labeled peptide/25 nM protein in columns 1, 2, 5 - 48. Titration of unlabeled peptide control ([H][…][NH2], custom synthesized and HPLC-purified by Tufts University Core Facility) from 20 mM, then 1:2 dilution, 16-point in duplicate, pin-transferred to column 2, rows 1 to 32. Column 1 is neutral.
Rhodamine-labeled peptide (Rhodamine-[…]-NH2) was custom-synthesized and HPLC-purified by Invitrogen (Carlsbad, CA).
Four uL of reagents were dispensed to 1536-well Greiner black solid-bottom plates. Compounds and controls (23 nL) were transferred via Kalypsys PinTool. The plates were incubated for 10 min at room temperature, and then read on ViewLux (Perkin-Elmer) High-throughput CCD imager using BODIPY for the rhodamine-labeled decapeptide probe. During dispense, reagent bottles were kept submerged into 4 deg C water bath and all liquid lines were covered with aluminum foil to minimize probe and protein degradation. All screening operations were performed on a Kalypsys robotic system (Kalypsys, Inc., San Diego, CA) containing one RX-130 and two RX-90 anthropomorphic robotic arms.
% is scaled to controls: 0 for no effect and ±100 for the full control effect; potency is read from the fitted curve at half-maximal effect.

In order of falling “activity, negative = inhibition” value:
1. COc1ccc(-c2csc3nc(-c4ccccc4F)oc(=O)c23)cc1OC  49.5%
2. COc1ccc(C2C(C#N)=C(N)Oc3cc(N)ccc32)cc1OC (stereo unspecified)  34.9%
3. O=C(CSc1nc(-c2ccccc2)cs1)Nc1cccc([N+](=O)[O-])c1  22.5%
4. O=C1CC(c2ccccc2)=NN1c1ccc([N+](=O)[O-])cc1  19.2%
5. CCOC(=O)/C(C#N)=C/c1ccc(N2CCCCC2)cc1  17.3%
6. COc1ccc(/C=C/C2=CC(C)(C)NC(=S)N2)c(OC)c1  16%
7. Cc1cc(C)cc(NC(=S)NCc2ccc(F)cc2)c1  10.8%
8. CC(=O)N(CC(O)CO)c1c(I)c(C(=O)NCC(O)CO)c(I)c(C(=O)NCC(O)CO)c1I (stereo unspecified)  9.65%
9. OC[C@H]1O[C@@H](n2cnc3c(NC4CCCC4)ncnc32)[C@H](O)[C@H]1O  9.13%
10. COC(=O)c1ccccc1NC(=S)NC(=O)c1ccccc1F  8.73%
11. O=C(Nc1ccc(N2CCOCC2)cc1)c1ccc(-c2ccccc2[N+](=O)[O-])o1  7.4%
12. CN(C)C(=O)c1coc2nc3ccccc3nc12  7.19%
13. CC(C)=CCC[C@]1(C)[C@@H](CC=C(C)C)C[C@@]2(CC=C(C)C)C(=O)[C@]1(C(=O)C(C)C)C(=O)C(CC=C(C)C)=C2O  6.25%
14. N#Cc1cccc(CS(=O)(=O)c2nnnn2-c2cc(C(F)(F)F)cc(C(F)(F)F)c2)c1  5.33%
15. CC(=O)Nc1ccc(NC(=O)COc2ccc(S(=O)(=O)NC(C)c3ccccc3)cc2)cc1 (stereo unspecified)  4.88%
16. CCCCNC(=O)Nc1c(C)cc(SC#N)cc1C  4.69%
17. CC(=O)Nc1cccc([N+](=O)[O-])c1  4.48%
18. COc1cc(/C=N/NC(=S)Nc2cccnc2)cc(OC)c1O  4.13%
19. COc1cccc([C@@H]2Oc3ccc(Br)cc3C(=O)[C@H]2OC(=O)NCCc2ccc(OC)c(OC)c2)c1  4.12%
20. Cc1ccccc1NC(=S)Nc1cccc([N+](=O)[O-])c1  3.92%
21. C/C=C(\C)C(=O)OC1C(OC(=O)C2(C)OC2C)c2cc3ccc(=O)oc3cc2OC1(C)C (stereo unspecified)  3.63%
22. COc1ccccc1C1CCN(C(=S)Nc2ccc(Br)cc2)CC1  3.54%
23. CC1(C)C2CCC1(C)C(OC(=O)c1ccc(O)cc1)C2 (stereo unspecified)  3.31%
24. O=C(C/C(=N\NC(=O)c1ccccc1Br)C(F)(F)F)c1cccs1  2.99%
25. O=C1CC(N2CCN(C(c3ccccc3)c3ccccc3)CC2)C(=O)N1 (stereo unspecified)  2.76%
26. CCOC(=O)C1CCCN(C(=O)COc2ccc(N(C)S(=O)(=O)c3ccc(C)cc3)cc2)C1 (stereo unspecified)  2.68%
27. CC(=O)N/N=C(\C)c1ccc(Br)cc1Br  2.4%
28. O=C1NC(c2ccc(-c3ccccc3[N+](=O)[O-])o2)C(C(=O)c2ccc(Cl)cc2)C(O)(C(F)(F)F)N1 (stereo unspecified)  2.26%
29. COc1ccc2c(c1)C(=C(C#N)C#N)C(=O)N2CCc1ccccc1  2.09%
30. Cc1ccc(NC2=C(Cl)C(=O)OC2OC(=O)c2ccccc2C)cc1 (stereo unspecified)  1.58%
31. O=c1[nH]c2cccnc2n1-c1ccc([N+](=O)[O-])cc1  1.5%
32. COC(C(=O)Nc1ccc(S(=O)(=O)Nc2ccc(C)c(C)c2)cc1)c1ccccc1 (stereo unspecified)  1.08%
33. COC(=O)[C@@H]1CC2=CC(=O)CC[C@]2(C)[C@@]23O[C@@H]2C[C@@]2(C)[C@@H](CC[C@@]24CCC(=O)O4)[C@H]13  0.192%
34. CC1(C)OC(=O)N2CCc3ccccc3C21C (stereo unspecified)  -0.247%
35. C=C/C1=C/Cc2ccccc2[C@H](C[N+](=O)[O-])C(C(=O)OC)(C(=O)OC)C1  -0.39%
36. CC(C)(C)NC(=O)c1ccc(Cn2cc(C(F)(F)F)ccc2=O)cc1  -0.997%
37. N#C/C(=C/c1ccc(N2CCCCC2)o1)C(=O)NCCc1c[nH]c2ccccc12  -1.11%
38. COc1ccc(CC(=O)N2N=C(C)CC2(O)C(F)(F)F)cc1 (stereo unspecified)  -1.6%
39. CCn1c(=O)c2cc(C(=O)Nc3cccc(C(C)=O)c3)sc2c2ccccc21  -2.18%
40. Cc1cc(C(=O)NNC(=S)Nc2ccccc2C)cs1  -2.37%
41. O=C(NCc1ccco1)O[C@@H]1C(=O)c2cc(Br)ccc2O[C@H]1c1ccc2c(c1)OCO2  -2.95%
42. Cc1ccc2c(CC(=O)NCc3cccs3)coc2c1  -4.74%
43. COc1ccc(-c2nc(-c3ccccc3)oc2Nc2ccc3ccccc3c2)cc1  -5.32%
44. Cc1ccccc1Cn1c2ccccc2c2cnn(CC(=O)NCc3ccco3)c(=O)c21  -6.25%
45. C=CCSc1nc(N)cc(=O)[nH]1  -8.03%
46. CCCCCCn1c(SCC(=O)c2ccccc2)nc2c1c(=O)[nH]c(=O)n2C  -8.12%
47. Cc1ccccc1CN(c1ccc(C(=O)NCC2CCCO2)cc1)S(C)(=O)=O (stereo unspecified)  -10.8%
48. CC(=O)/C(C)=N/O  -21.5%
49. CC1(C)CC(=O)C=C(N2CCCC2)C1  -22.1%
50. Cc1ccccc1C(=O)Nc1ccc(N2CCCCCC2)cc1  -22.7%

For `CC1(C)CC(N2CCN(C(c3ccccc3)c3ccccc3)CC2)=CC(=[N+]2CCCCC2)C1`, the Potency was 17.8 µM (active).
With `O=C1C=CC(=O)N1c1ccc(N2CCCCC2)cc1` the Potency was 5.01 µM (active).
`COc1ncnc2c1N=C1CC(C)(C)CC(N)=C1S2` was tested, and the Potency was 25.1 µM (active).
With `O=c1[nH]n(-c2ccc([N+](=O)[O-])cc2)c(=O)c2ccccc12` the Potency was 14.1 µM (active).
`COC(=O)/C=C\C(=O)Nc1cccc([N+](=O)[O-])c1` was tested, and the Potency was 0.891 µM (active).
With `Nc1ccc2nc3c(=O)[nH]c(=S)[nH]c3nc2c1` the Potency was 14.1 µM (active).
With `O=c1[nH]c(=O)c2nc3ccccc3nc2[nH]1` the Potency was “inactive”.
In the case of `CCCCCCCC[n+]1cccc(C(=O)N2c3c(nc(N)[nH]c3=O)NC(C)C2C)c1` (stereo unspecified), the Potency is reported as 11.2 µM (active).

In order of rising “activity, negative = inhibition” value:
1. COc1ccc(-c2c(C)cc3oc(=O)cc(-c4ccccc4)c3c2C)cc1C=O  -5.78% [at 88.7 µM]
2. COc1cccc(-c2cc(=O)c3cc(NC(=O)c4ccc(C)cc4)ccc3[nH]2)c1  4.14% [at 88.7 µM]
3. Cc1cccc([C@H]2[C@@H]3C=CC[C@@H](C)[C@@H]3C(=O)N2Cc2ccccc2)c1  6.72% [at 88.7 µM]
